Source: PubChem
The list is not random: actives were taken first. Their share in the collection is about 18%.
TDP1 cell CPT: DT40-hTDP1 cell growth loss with CPT | chicken DT40 Tdp1-/-;hTDP1 cells + 20 nM CPT, ATP luminescence, 48 h | Potency, µM (titrated, usually from 46.2 µM), for the others: at the highest dose activity change, negative = growth inhibition, usual class: inhibitors | 420,000 compounds, 12% hits | AID 686979; note: potency is the fitted concentration of half-maximal effect; nearly all actives have a fitted effect of over 55% in size
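Chicken DT40 Tdp1-/- cells complemented with human TDP1, 400 cells/well, exposed to compounds plus 20 nM camptothecin for at least 48 h at 37 C; viability read as ATP content by CellTiter-Glo luminescence.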
RORg inh: blocks mouse ROR gamma transcriptional activity. P51450. Drosophila S2 Gal4-RORgamma UAS-luciferase reporter, 20 h. Potency, µM (top dose mostly 53.6 µM), inactives show top-dose activity change, negative = inhibition, actives largely listed as inhibitors. 310,000 compounds, 5.4% hits; note: potency is the fitted concentration of half-maximal effect; nearly all actives have a fitted effect of over 60% in size
Target sequence (P51450 whole entry, looked up, the tested form may be a part): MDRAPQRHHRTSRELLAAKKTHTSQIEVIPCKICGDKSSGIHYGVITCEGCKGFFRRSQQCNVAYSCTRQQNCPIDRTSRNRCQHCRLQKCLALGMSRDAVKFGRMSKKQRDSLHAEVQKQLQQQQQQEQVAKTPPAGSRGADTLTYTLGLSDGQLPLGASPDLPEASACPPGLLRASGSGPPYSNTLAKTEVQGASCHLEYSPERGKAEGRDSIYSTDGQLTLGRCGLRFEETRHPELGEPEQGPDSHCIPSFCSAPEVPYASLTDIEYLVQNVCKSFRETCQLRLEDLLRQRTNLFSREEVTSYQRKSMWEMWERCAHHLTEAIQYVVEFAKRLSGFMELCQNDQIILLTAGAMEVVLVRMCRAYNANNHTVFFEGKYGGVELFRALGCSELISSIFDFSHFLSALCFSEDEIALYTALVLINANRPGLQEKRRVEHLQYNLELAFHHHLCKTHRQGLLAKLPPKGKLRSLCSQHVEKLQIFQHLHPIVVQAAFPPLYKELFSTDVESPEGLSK
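A Gal4/UAS one-hybrid system in insect cells: metallothionein-promoter Gal4–ROR gamma fusion plus Photinus luciferase reporter. Copper sulfate 700 uM final, 20 hr ambient incubation, luminescent detection after 10 min with reagent.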
LDHA block: blocks human lactate dehydrogenase A | P00338 | purified LDHA, NADH/diaphorase-resazurin fluorescence; hits give low values | activity change, % (values are at about 110 or 230 µM) | 480,000 compounds, 0.15% hits | AID 1347041; in the data active = activity change below about -30%; inconclusive = mostly about -25% to -30%;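 note: plate controls were DMSO wells for no effect and wells without enzyme for full effect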
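Human LDH5 (2 nM) was incubated with 0.06 mM NADH and 0.2 mM pyruvate for 5 min at room temperature in Tris pH 7.4. Remaining NADH was coupled through diaphorase/resazurin, and resorufin fluorescence was read at 0 and 20 min.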
VP16 counter: Gal4-VP16 reporter inhibition counter-screen; Drosophila S2 Gal4-VP16 UAS-luciferase, luminescence, 20 h; AID 2546; 310,000 compounds, 3.5% hits; Potency, µM (titrated, usually from 53.6 µM), without a hit: at the top dose activity, negative = inhibition, most hits filed as inhibitors;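 note: Gal4-VP16 expression switched on by copper sulfate through the metallothionein promoter; potency is the fitted concentration of half-maximal effect; nearly all actives have a fitted effect of over 50% in size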
IL-1B inflam inh: inhibitors of inflammasome signaling (IL-1 beta secretion); THP-1 LPS/ATP IL-1B secretion, AlphaLISA, 16 h; hits give low values; AID 743279; 360,000 compounds, 4.7% hits; activity change, % at 57.5 µM; in the data active = activity change below about -50%; inconclusive = mostly about -30% to -49%
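Secreted IL-1B measured by AlphaLISA bead assay after 16 h compound exposure of THP-1 cells; compounds (final up to 57.5 uM) added 1 h before LPS (250 ng/mL) and ATP (1.25 mM) stimulation; lower signal means less secretion.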
TDP1 cell noCPT: qHTS for Inhibitors of human tyrosyl-DNA phosphodiesterase 1 (TDP1): qHTS in cells in absence of CPT. DT40 Tdp1-/- hTDP1 cells, no CPT, ATP luminescence, 48 h. Potency, µM (titrated, usually from 46.2 µM), for the others: at the highest dose activity change, negative = growth inhibition, most hits filed as inhibitors. 420,000 compounds, 15% hits; note: potency is the fitted concentration of half-maximal effect; nearly all actives have a fitted effect of over 55% in size
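Chicken DT40 Tdp1-/- cells stably complemented with human TDP1 were seeded at 400 cells/well with DMSO in place of 20 nM camptothecin. After compound pinning, cells grew at least 48 hr at 37 °C; viability read by CellTiter-Glo luminescence.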
* = called active by the depositor; i = inactive; u = inconclusive; x = no result given; [ ] = another dose, or the depositor's remark. Unless noted, calls come from the whole dose curve; as a rule, active = well fitted curve in the direction sought with a large enough effect; inconclusive = small, poorly fitted or top-dose-only effect, or another doubt; inactive = no such curve, though single readings can be large; an effect the other way counts as inactive or inconclusive. Unless noted, % is set by controls: 0 for no effect and ±100 for the full control effect.

SMILES	TDP1 cell CPT	RORg inh	LDHA block	VP16 counter	IL-1B inflam inh	TDP1 cell noCPT
O=C(N/N=C/C(Br)=C\c1ccccc1)c1ccco1	6.51µM*	-31.1%	-5.0	6.3%	u	9.2µM*
Cn1nnc2c[n+](CC(=O)c3ccc4ccccc4c3)cc(Br)c21	u	21.0%	1.7	11.6%	-101.4*	14.6µM*
Cc1ccc(S(=O)(=O)N2c3cccc4cccc(c34)S2(=O)=O)cc1	x	x	11.1	x	x	x
CCOc1cc2[nH]c(=S)n(CCCCC(=O)NCc3ccco3)c(=O)c2cc1OCC	-3.4%	2.8%[0.365 µM]	-12.1	x	-1.4	-11.1%
Cc1cccc(CN2CCC(n3nccc3NC(=O)CCCc3ccccc3)CC2)c1	u	x	1.1	x	u	20.6µM*
CCOC(=O)C1CCN(C(=S)NC(=O)c2cccs2)CC1	-26.1%	5.62µM*	-10.5	4.47µM*	31.9	u
O=C1c2oc3ccccc3c(=O)c2C(c2cccc(O)c2)N1Cc1ccc(F)cc1 (stereo not drawn)	u	x	0.1	x	x	20.6µM*
N#Cc1nc(-c2ccco2)oc1N1CCN(C(=O)CNC(c2ccccc2)c2ccccc2)CC1	x	x	17.1	x	x	x
CCOc1ccc(C(C)=O)cc1COC(=O)COc1ccc(Cl)c(C)c1	x	x	0.3	x	x	x
O=C(c1ccc(Cl)c(Cl)c1)N1CCC(=O)N(C(COCc2cccc(Cl)c2)Cc2ccccc2)CC1 (stereo not drawn)	u	u	2.1	-11.6%	-67.6*	u
COCCNC(=O)c1cccc2c(-c3cccc(C(N)=O)c3)coc12	u	x	-7.2	x	53.6	u
O=C(NC(=S)Nc1ccccc1N1CCN(C(=O)c2ccccc2)CC1)c1ccccc1F	16.4µM*	12.6µM*	-4.4	u	i	18.4µM*
COc1ccc(N2CCN(S(=O)(=O)c3ccc4c(c3)NC(=O)C(C)S4)CC2)cc1 (stereo not drawn)	u	u	-3.5	u	-25.8	u
COc1cc([N+](=O)[O-])cc(/C=N/NC(=O)c2cc(C)nc3ccccc23)c1O	u	5.62µM*	2.7	12.6µM*	51.7	u
O=C(O)C(Sc1ncccn1)c1ccccc1 (stereo not drawn)	x	x	-1.5	x	x	x
Cc1cc(=O)oc2cc(OC(=O)[C@H](C)NC(=O)OC(C)(C)C)c(Cl)cc12	x	x	5.0	x	x	x
CCN1CCN(C(=O)c2cnn(-c3cccc(Cl)c3)c2C2CCN(C(=O)OC(C)(C)C)CC2)CC1	-23.4%	x	-6.7	x	x	u
COc1ccc(NS(=O)(=O)c2ccc(C(=O)N(C)Cc3ccc(C)o3)cc2)cc1	13µM*	x	-7.4	x	-10.7	14.6µM*
CCN(CC)CCCC(C)NC(=O)Nc1ccc(Cl)cc1 (stereo not drawn)	x	x	-1.3	x	x	x
COC(=O)c1c(-c2cccs2)csc1NC(=O)CN1CCOCC1	-29.5%	-10.2%	-6.9	-8.7%	u	u
CC(=O)NCc1ccc(-c2csc(Nc3ccc(Cl)cc3)n2)s1	x	x	10.5	x	x	x
CN1C(=O)[C@H]2[C@@H](c3ccc(C(F)(F)F)cc3)N[C@]3(CCCN(Cc4ccc(Br)cc4)C3=O)[C@H]2C1=O	14.6µM*	x	0.0	x	-18.7	16.4µM*
Cc1ccc(SC(C)C(=O)NC(C)(C#N)C(C)C)cc1C (stereo not drawn)	x	x	2.2	x	x	x
COc1ccc(NC(=O)CC2SC(=O)NC2=O)cc1 (stereo not drawn)	2.31µM*	11.2µM*	-4.8	12.6µM*	-5.5	5.8µM*
Cn1c(SCC(=O)Nc2nnc(-c3ccccc3)o2)nnc1C1CC1	6.8%	-44.2%	0.4	-18.5%	11.1	-15.9%
Cc1ccc(-n2cc(CNCC3CC(=O)N(C4CC4)C3)c(-c3cccc(C)c3)n2)cc1 (stereo not drawn)	11.6µM*	u	-3.4	u	-63.9*	14.6µM*
CCOc1cc(C(=O)Nc2cc(C)ccn2)cc(OCC)c1OCC	18.4µM*	15.8µM*	-0.4	u	-2.2	u
COC(=O)COc1ccc2oc(C)c(C(=O)OC)c2c1	x	x	2.3	x	x	x
